Consider 9 sequences from publication PMC8384837, “Expanding the binding specificity for RNA recognition by a PUF domain”.

What all share (experiment): yeast three-hybrid, YBZ-1, SC-Leu-His + 0.5 mM 3-AT, 4 days
Settings in all cases: tags: N-Gal4 AD-HA kept; label: inside an RPR1-promoter hybrid RNA with tandem MS2 sites; ssRNA

The target of test [1] is T1, PUM1 PUF domain R6-FWL (Homo sapiens, UniProt Q14671 828-1176, N1043F;Y1044W;Q1047L).
T1 sequence: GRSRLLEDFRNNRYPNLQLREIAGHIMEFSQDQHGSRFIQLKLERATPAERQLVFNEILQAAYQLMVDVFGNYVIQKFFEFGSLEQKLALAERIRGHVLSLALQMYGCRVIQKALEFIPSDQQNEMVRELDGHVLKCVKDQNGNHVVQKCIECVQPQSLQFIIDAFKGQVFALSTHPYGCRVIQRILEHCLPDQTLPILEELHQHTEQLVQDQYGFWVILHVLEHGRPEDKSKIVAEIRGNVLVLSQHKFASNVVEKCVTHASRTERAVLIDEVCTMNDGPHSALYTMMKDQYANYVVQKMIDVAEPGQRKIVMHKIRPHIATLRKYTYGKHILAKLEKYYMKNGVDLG
Summed up: (§1)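 A centromeric plasmid in strain YBZ-1 co-expressed Pumilio-1 PUF domain libraries, randomized at the three base-contacting residues of each repeat, with matching RNA elements; the strain carries a LexA–MS2 coat fusion and a HIS3 reporter. After four days on SC-Leu (input) or SC-Leu-His + 0.5 mM 3-AT (selection), the repeat regions were PCR-amplified and Illumina-sequenced. The interaction score is the log change in variant frequency from input to selection, using log2 and a pseudocount of 1 where absent.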

For test [2], the target named is PUM1 PUF domain R8-LYA (Homo sapiens, UniProt Q14671 828-1176, N1122L;Q1126A). Put shortly: as §1
Test [3] has as its target PUM1 PUF domain R3-VWF (Homo sapiens, UniProt Q14671 828-1176, C935V;R936W;Q939F). Summed up: as §1
Test [4] addresses PUM1 PUF domain R3-RAS (Homo sapiens, UniProt Q14671 828-1176, C935R;R936A;Q939S). Summed up: as §1
The target in test [5] is PUM1 PUF domain R3-VHW (Homo sapiens, UniProt Q14671 828-1176, C935V;R936H;Q939W). Put shortly: as §1
Test [6] deals with PUM1 PUF domain R5-KSL (Homo sapiens, UniProt Q14671 828-1176, C1007K;R1008S;Q1011L). Summed up:
as §1

Test [7] concerns the target PUM1 PUF domain R4-CFP (Homo sapiens, UniProt Q14671 828-1176, N971C;H972F;Q975P). Put shortly: as §1
The target in test [8] is T2, PUM1 PUF domain R6-HRK (Homo sapiens, UniProt Q14671 828-1176, N1043H;Y1044R;Q1047K).
T2 sequence: T1 sequence with F216H, W217R, L220K
Put shortly: as §1

The target of test [9] is PUM1 PUF domain R3-CRH (Homo sapiens, UniProt Q14671 828-1176, Q939H). Put shortly:
as §1

In test [10] the target is PUM1 PUF domain R5-KPL (Homo sapiens, UniProt Q14671 828-1176, C1007K;R1008P;Q1011L). Put shortly: as §1

Positions count from the first letter of the chain named.

Chain of PUM1 PUF domain R5-KPL (Q14671 828-1176 C1007K/R1008P/Q1011L): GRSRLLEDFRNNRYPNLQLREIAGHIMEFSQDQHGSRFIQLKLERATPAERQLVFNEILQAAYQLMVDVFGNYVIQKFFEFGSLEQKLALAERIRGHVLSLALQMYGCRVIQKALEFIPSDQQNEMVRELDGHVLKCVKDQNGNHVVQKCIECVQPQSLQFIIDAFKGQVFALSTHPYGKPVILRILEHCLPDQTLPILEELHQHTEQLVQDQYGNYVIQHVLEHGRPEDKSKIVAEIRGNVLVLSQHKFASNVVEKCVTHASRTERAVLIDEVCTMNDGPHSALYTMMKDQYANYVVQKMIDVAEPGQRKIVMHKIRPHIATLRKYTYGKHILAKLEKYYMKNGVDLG
Chain of PUM1 PUF domain R3-RAS (Q14671 828-1176 C935R/R936A/Q939S): as the sequence (Q14671 828-1176 C1007K/R1008P/Q1011L) above, with C108R, R109A, Q112S, K180C, P181R, L184Q counted along it

As to “GGCUAGAACUAGUGGAUCCCCCGGCGCCCGGCGGCUCGAGCCCGGGUAAGUGAAAAUAGUCUGCAUGCCGCCGGGCGCCAUGCCUGCAGGUCGACUCUAGAAAACAUG”, the binding signal in [1] is 5.88 log2 enrichment (interaction score).

Regarding “GGCUAGAACUAGUGGAUCCCCCGGCGCCCGGCGGCUCGAGCCCGGGUAAGCGUAAAUAGUCUGCAUGCCGCCGGGCGCCAUGCCUGCAGGUCGACUCUAGAAAACAUG”, the binding signal in [2] was 2.77 log2 enrichment (interaction score).

With “GGCUAGAACUAGUGGAUCCCCCGGCGCCCGGCGGCUCGAGCCCGGGUAAGUGUAAUUAGUCUGCAUGCCGCCGGGCGCCAUGCCUGCAGGUCGACUCUAGAAAACAUG”, the binding signal in [3] was 2.85 log2 enrichment (interaction score); in test [4], 3.67 log2 enrichment (interaction score).

In the case of “GGCUAGAACUAGUGGAUCCCCCGGCGCCCGGCGGCUCGAGCCCGGGUAAGUGUAAAUAGUCUGCAUGCCGCCGGGCGCCAUGCCUGCAGGUCGACUCUAGAAAACAUG”, the binding signal in test [5] was 3.99 log2 enrichment (interaction score); in test [3] it was 5.2 log2 enrichment (interaction score); in test [6], 0.96 log2 enrichment (interaction score); in test [7], 5.06 log2 enrichment (interaction score); in test [2] it was 1.25 log2 enrichment (interaction score); in test [8], 2.98 log2 enrichment (interaction score). For the same sequence, the binding signal in [1] is 5.31 log2 enrichment (interaction score); in test [9] it was 3.86 log2 enrichment (interaction score).

Consider “GGCUAGAACUAGUGGAUCCCCCGGCGCCCGGCGGCUCGAGCCCGGGUAAGUGUAUAUAGUCUGCAUGCCGCCGGGCGCCAUGCCUGCAGGUCGACUCUAGAAAACAUG”, for which the binding signal in test [7] is 6.56 log2 enrichment (interaction score).

As for “GGCUAGAACUAGUGGAUCCCCCGGCGCCCGGCGGCUCGAGCCCGGGUAAGUGUUAAUAGUCUGCAUGCCGCCGGGCGCCAUGCCUGCAGGUCGACUCUAGAAAACAUG”, the binding signal in test [6] was 3.78 log2 enrichment (interaction score).

“GGCUAGAACUAGUGGAUCCCCCGGCGCCCGGCGGCUCGAGCCCGGGUAAGUGUCAAUAGUCUGCAUGCCGCCGGGCGCCAUGCCUGCAGGUCGACUCUAGAAAACAUG”: the binding signal in test [10] was 4.18 log2 enrichment (interaction score); in test [6], 3.79 log2 enrichment (interaction score).

As to “GGCUAGAACUAGUGGAUCCCCCGGCGCCCGGCGGCUCGAGCCCGGGUAAGUGUACAUAGUCUGCAUGCCGCCGGGCGCCAUGCCUGCAGGUCGACUCUAGAAAACAUG”, the binding signal in test [7] was 2.19 log2 enrichment (interaction score).

For the sequence “GGCUAGAACUAGUGGAUCCCCCGGCGCCCGGCGGCUCGAGCCCGGGUAAGUGUAAGUAGUCUGCAUGCCGCCGGGCGCCAUGCCUGCAGGUCGACUCUAGAAAACAUG”, in test [3], the binding signal is 2.09 log2 enrichment (interaction score).
